# Test results reported in ChEMBL document CHEMBL5606458, “ASAP - ZIKV NS2B-NS3 protease fluorescence single point” (2024).
# Screen size: about 2,700 compounds; about 160 (5.9%) showed an effect of 50% or more. Many of the other results were omitted from the sample, so strong results are more common in it than they were.
# Molecular target: Nonstructural protein 3 (Zika virus) (UniProt A0A024AXB9)
# Sequence (A0A024AXB9 as listed by the source): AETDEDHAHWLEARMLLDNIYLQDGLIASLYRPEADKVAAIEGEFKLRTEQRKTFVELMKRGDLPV
smiles,measurement,setting,value
O=C(NC[C@H]1CCOC1)c1cc(Cl)ccc1NS(=O)(=O)c1ccc(Oc2ccccc2Cl)cc1,inhibition,"PRVABC59, Concentration 49.5 uM, Number of replicates 2.0, Standard deviation 4.1620208465884945 %",16.4%
same,inhibition,"PRVABC59, Concentration 99.01 uM, Number of replicates 2.0, Standard deviation 1.5720504754733005 %",31.6%
same,inhibition,"PRVABC59, Concentration 198.0 uM, Number of replicates 2.0, Standard deviation 3.020626194849933 %",23.3%
C[C@H]1COCCN1C(=O)c1cc(Cl)ccc1NS(=O)(=O)c1ccc(Oc2ccccc2Cl)cc1,inhibition,"PRVABC59, Concentration 49.5 uM, Number of replicates 2.0, Standard deviation 0.03588483834653944 %",17%
same,inhibition,"PRVABC59, Concentration 99.01 uM, Number of replicates 2.0, Standard deviation 0.6631068200403265 %",40.8%
same,inhibition,"PRVABC59, Concentration 198.0 uM, Number of replicates 2.0, Standard deviation 0.09361590556282165 %",58.7%
O=C(c1cc(Cl)ccc1NS(=O)(=O)c1ccc(Oc2ccccc2Cl)cc1)N1CC[C@H](CO)C1,inhibition,"PRVABC59, Concentration 49.5 uM, Number of replicates 2.0, Standard deviation 0.6366783858004793 %",4.61%
same,inhibition,"PRVABC59, Concentration 99.01 uM, Number of replicates 2.0, Standard deviation 1.3685297503351668 %",11.5%
same,inhibition,"PRVABC59, Concentration 198.0 uM, Number of replicates 2.0, Standard deviation 0.3954655654516591 %",72.9%
Cc1cnccc1NC(=O)c1cccn(CC2CCNCC2)c1=O,inhibition,"PRVABC59, Concentration 49.5 uM, Number of replicates 2.0, Standard deviation 3.2606712103202136 %",0.531%
same,inhibition,"PRVABC59, Concentration 99.01 uM, Number of replicates 2.0, Standard deviation 2.3019517896210857 %",3.91%
same,inhibition,"PRVABC59, Concentration 198.0 uM, Number of replicates 2.0, Standard deviation 2.0430462280295743 %",7.25%
c1ccc2c([C@H]3CCN(CC[C@H]4CCCOC4)C3)c[nH]c2c1,inhibition,"PRVABC59, Concentration 49.5 uM, Number of replicates 2.0, Standard deviation 1.010318627219257 %",5.96%
same,inhibition,"PRVABC59, Concentration 99.01 uM, Number of replicates 2.0, Standard deviation 2.5976606536818863 %",9.61%
same,inhibition,"PRVABC59, Concentration 198.0 uM, Number of replicates 2.0, Standard deviation 2.1960692966802595 %",20.4%
CCn1ccnc(N2CC[C@H](c3ccn[nH]3)C2)c1=O,inhibition,"PRVABC59, Concentration 49.5 uM, Number of replicates 2.0, Standard deviation 1.2586397664505307 %",6.21%
same,inhibition,"PRVABC59, Concentration 99.01 uM, Number of replicates 2.0, Standard deviation 2.3660377586558408 %",15.1%
same,inhibition,"PRVABC59, Concentration 198.0 uM, Number of replicates 2.0, Standard deviation 2.03279173119948 %",28.1%
C[C@@H](C(=O)Nc1cccc(CN)c1)c1ccc(OCc2ccccc2)cc1,inhibition,"PRVABC59, Concentration 49.5 uM, Number of replicates 2.0, Standard deviation 0.17467234529733644 %",-0.009%
same,inhibition,"PRVABC59, Concentration 99.01 uM, Number of replicates 2.0, Standard deviation 10.257482850017862 %",21.6%
same,inhibition,"PRVABC59, Concentration 198.0 uM, Number of replicates 2.0, Standard deviation 0.22285904793408415 %",62.2%
NCc1cccc(NC(=O)Cc2ccc(OCc3ccccc3)cc2)c1,inhibition,"PRVABC59, Concentration 49.5 uM, Number of replicates 2.0, Standard deviation 0.6755896628980406 %",-0.82%
same,inhibition,"PRVABC59, Concentration 99.01 uM, Number of replicates 2.0, Standard deviation 0.4165875428765907 %",8.98%
same,inhibition,"PRVABC59, Concentration 198.0 uM, Number of replicates 2.0, Standard deviation 2.4964043674210097 %",40.9%
NCc1cccc(CNC(=O)[C@@H](NC(=O)OCc2ccccc2)c2ccc(OCc3ccccc3)cc2)c1,inhibition,"PRVABC59, Concentration 49.5 uM, Number of replicates 2.0, Standard deviation 0.160775728553173 %",99.2%
same,inhibition,"PRVABC59, Concentration 99.01 uM, Number of replicates 2.0, Standard deviation 0.12446874737194843 %",99%
same,inhibition,"PRVABC59, Concentration 198.0 uM, Number of replicates 2.0, Standard deviation 0.3293253590204834 %",98.1%
NCc1cccc(NC(=O)[C@@H](NC(=O)OCc2ccccc2)c2ccc(F)cc2)c1,inhibition,"PRVABC59, Concentration 49.5 uM, Number of replicates 2.0, Standard deviation 0.5315909510099626 %",1.43%
same,inhibition,"PRVABC59, Concentration 99.01 uM, Number of replicates 2.0, Standard deviation 0.7442277023062145 %",8.36%
same,inhibition,"PRVABC59, Concentration 198.0 uM, Number of replicates 2.0, Standard deviation 0.5134389777058966 %",25.7%
NCc1cccc(NC(=O)[C@@H](NC(=O)OCc2ccccc2)c2ccc(Br)cc2)c1,inhibition,"PRVABC59, Concentration 49.5 uM, Number of replicates 2.0, Standard deviation 0.867338983981324 %",10%
same,inhibition,"PRVABC59, Concentration 99.01 uM, Number of replicates 2.0, Standard deviation 0.4728161592371566 %",98.2%
same,inhibition,"PRVABC59, Concentration 198.0 uM, Number of replicates 2.0, Standard deviation 0.18671930544775084 %",97.9%
CCCCCC(=O)N[C@H](C(=O)NCc1ccc(NC(=N)N)cc1)c1ccc(OCc2ccccc2)cc1,inhibition,"PRVABC59, Concentration 49.5 uM, Number of replicates 2.0, Standard deviation 4.889627391275408 %",4.26%
same,inhibition,"PRVABC59, Concentration 99.01 uM, Number of replicates 2.0, Standard deviation 2.962062980256652 %",19.3%
same,inhibition,"PRVABC59, Concentration 198.0 uM, Number of replicates 2.0, Standard deviation 2.9458988209157537 %",67.5%
NCc1cccc(NC(=O)c2ccc(OCc3ccccc3)cc2)c1,inhibition,"PRVABC59, Concentration 49.5 uM, Number of replicates 2.0, Standard deviation 1.3665778981704908 %",1.2%
same,inhibition,"PRVABC59, Concentration 99.01 uM, Number of replicates 2.0, Standard deviation 3.6407499729049095 %",22.5%
same,inhibition,"PRVABC59, Concentration 198.0 uM, Number of replicates 2.0, Standard deviation 29.263434924261905 %",26.6%
NCc1cccc(NC(=O)[C@@H](NC(=O)OCc2ccccc2)c2ccc(F)c(F)c2)c1,inhibition,"PRVABC59, Concentration 49.5 uM, Number of replicates 2.0, Standard deviation 0.33969955290034887 %",-2.45%
same,inhibition,"PRVABC59, Concentration 99.01 uM, Number of replicates 2.0, Standard deviation 0.8168349211729018 %",6.3%
same,inhibition,"PRVABC59, Concentration 198.0 uM, Number of replicates 2.0, Standard deviation 1.2939689407463024 %",43.9%
c1ccc2c([C@H]3CCN(CCC4CCOCC4)C3)c[nH]c2c1,inhibition,"PRVABC59, Concentration 49.5 uM, Number of replicates 2.0, Standard deviation 1.2406953242285323 %",12.1%
same,inhibition,"PRVABC59, Concentration 99.01 uM, Number of replicates 2.0, Standard deviation 0.23839741086829247 %",18.5%
same,inhibition,"PRVABC59, Concentration 198.0 uM, Number of replicates 2.0, Standard deviation 0.8459297336369422 %",27.9%
O=S(=O)(Nc1ccc(Oc2ccccc2Cl)cc1)c1c[nH]c2ccc(Cl)cc12,inhibition,"PRVABC59, Concentration 49.5 uM, Number of replicates 2.0, Standard deviation 1.8433959322838933 %",11%
same,inhibition,"PRVABC59, Concentration 99.01 uM, Number of replicates 2.0, Standard deviation 3.1252865977713378 %",14.3%
same,inhibition,"PRVABC59, Concentration 198.0 uM, Number of replicates 2.0, Standard deviation 3.9544884158217 %",39%
O=C1NCc2ccccc2C12CCN(Cc1cc3ccc(F)cc3[nH]1)CC2,inhibition,"PRVABC59, Concentration 49.5 uM, Number of replicates 2.0, Standard deviation 3.3747851513626115 %",6.9%
same,inhibition,"PRVABC59, Concentration 99.01 uM, Number of replicates 2.0, Standard deviation 2.4802388593809592 %",13.2%
same,inhibition,"PRVABC59, Concentration 198.0 uM, Number of replicates 2.0, Standard deviation 2.1357042200194405 %",18.5%
